About 83,000 compounds went through this panel and 20% of them were active in at least one assay; those are over-represented in the sample as a whole.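 Single-dose data. Exposure time 48 hours. Values below 10 considered active.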 Active and inactive are the calls of the source.
Experiments:
Experiment in all cases: NCI-60 one-dose screen, 48 h (100 = growth as untreated, 0 = no growth, -100 = all killed)
HT29 colon = settings: 10 µM unless noted
SNB-75 CNS = settings: 10 µM unless noted
SNB-19 CNS = settings: 10 µM unless noted
U251 CNS = settings: 10 µM unless noted
PC-3 prostate = settings: 10 µM unless noted
UACC-62 melanoma = settings: 10 µM unless noted
LOX IMVI melanoma = settings: 10 µM unless noted
SK-MEL-28 melanoma = settings: 10 µM
SK-MEL-2 melanoma = settings: 10 µM unless noted
SK-MEL-5 melanoma = settings: 10 µM unless noted

Measured: growth

O=c1oc2ccc(F)cc2c(=O)n1-c1ccc(Br)cc1F
active: SNB-75 CNS -15.7% | U251 CNS 2.06% | PC-3 prostate -2.97% | UACC-62 melanoma -6.65% | SK-MEL-2 melanoma -30.2%
inactive: HT29 colon 32.6% | SNB-19 CNS 17.1% | LOX IMVI melanoma 13.5% | SK-MEL-28 melanoma 11.1%

O=C(/C=C/c1ccc(C(F)(F)F)cc1)c1ccc(Nc2nc(NCCO)nc(N3CCOCC3)n2)cc1
inactive: SNB-75 CNS 40.1% | SNB-19 CNS 39.5% | PC-3 prostate 25.3% | SK-MEL-5 melanoma 46.3% | UACC-62 melanoma 56% | SK-MEL-2 melanoma 109%
active: HT29 colon 7.26% | U251 CNS -51.3% | LOX IMVI melanoma 3.82%

O=C1c2cc(I)ccc2Oc2cc([N+](=O)[O-])ccc2N1c1ccc(Cl)cc1F
inactive: HT29 colon 83.9% | SNB-75 CNS 75.4% | SNB-19 CNS 90.5% | U251 CNS 79.3% | PC-3 prostate 78.7% | UACC-62 melanoma 76.8% | LOX IMVI melanoma 86.7% | SK-MEL-28 melanoma 97.3% | SK-MEL-2 melanoma 85.4%

CN1C(=O)N(C)C2Nn3c(s/c(=C4\C(=O)N(CCc5ccccc5)c5ccccc54)c3=O)=NC21 (stereo not given)
inactive: HT29 colon 38.4% | SNB-75 CNS 48.2% | SNB-19 CNS 85.7% | U251 CNS 77.8% | PC-3 prostate 44.4% | UACC-62 melanoma 44.7% | LOX IMVI melanoma 54.8% | SK-MEL-28 melanoma 76.4% | SK-MEL-2 melanoma 69.3%

O=C1c2ccccc2C(=O)c2c1ccc1[nH]c(CCl)nc21
inactive: SNB-75 CNS 33.4% | SNB-19 CNS 47.8% | PC-3 prostate 39.3% | UACC-62 melanoma 39.5% | SK-MEL-28 melanoma 57.6% | SK-MEL-2 melanoma 27.4%
active: HT29 colon 5.78% | U251 CNS 9.78% | LOX IMVI melanoma -36.9%

Cc1nn(-c2nc3ccccc3[nH]2)c2c1C(c1ccc(OCC(N)=O)cc1)CC(=O)N2 (stereo not given)
inactive: HT29 colon 109% | SNB-75 CNS 92.3% | SNB-19 CNS 103% | U251 CNS 110% | PC-3 prostate 97.4% | UACC-62 melanoma 97.8% | LOX IMVI melanoma 109% | SK-MEL-28 melanoma 105% | SK-MEL-2 melanoma 107%

Nc1ccccc1-c1ccc(-c2ccc(Cl)cc2)c2c1[nH]c1ccccc12
inactive: HT29 colon 67.4% | SNB-75 CNS 83% | SNB-19 CNS 81.8% | U251 CNS 70.6% | PC-3 prostate 14.1% | UACC-62 melanoma 60.3% | LOX IMVI melanoma 72.5% | SK-MEL-28 melanoma 97.1% | SK-MEL-2 melanoma 79.6%

O=C(Nc1ccc(I)cc1F)c1cc(Br)ccc1O
active: SNB-75 CNS -26.1% | U251 CNS -14.5% | PC-3 prostate 7.44% | UACC-62 melanoma -19.2% | LOX IMVI melanoma 6.07% | SK-MEL-28 melanoma -3.35% | SK-MEL-2 melanoma -26.5%
inactive: HT29 colon 30.4% | SNB-19 CNS 19%

N[C@@H](CC/[N+]([O-])=N/O)C(=O)O
inactive: HT29 colon 99.8% | SNB-75 CNS 113% | SNB-19 CNS 97.8% | U251 CNS 94.9% | PC-3 prostate 102% | UACC-62 melanoma 98.4% | LOX IMVI melanoma 104% | SK-MEL-28 melanoma 106% | SK-MEL-2 melanoma 107%

Clc1ccc(Nc2scc3[n+]2CCC3)cc1
inactive: HT29 colon 106% | SNB-75 CNS 94.3% | SNB-19 CNS 98.4% | U251 CNS 98% | PC-3 prostate 89.2% | UACC-62 melanoma 87.3% | LOX IMVI melanoma 102% | SK-MEL-28 melanoma 100% | SK-MEL-2 melanoma 106%

O=C(Nc1ccc(Cl)cc1F)c1cc(I)ccc1O
inactive: HT29 colon 103% | SNB-75 CNS 16.5% | SNB-19 CNS 18.9% | PC-3 prostate 44% | LOX IMVI melanoma 19% | SK-MEL-28 melanoma 18.5%
active: U251 CNS 9.91% | UACC-62 melanoma -1.26% | SK-MEL-2 melanoma -19.3%

Nc1ccc(-c2nn3c(CCC(=O)c4nc5ncccc5[nH]4)nnc3s2)c(O)c1
inactive: HT29 colon 103% | SNB-75 CNS 70.3% | SNB-19 CNS 88.2% | U251 CNS 103% | PC-3 prostate 82.8% | UACC-62 melanoma 92.9% | LOX IMVI melanoma 85.2% | SK-MEL-28 melanoma 105% | SK-MEL-2 melanoma 100%

COc1cc(/C=C/C(=O)N2c3ccccc3CC2C)c(OC)c2c1OCO2 (stereo not given)
inactive: HT29 colon 83.8% | SNB-75 CNS 97.2% | SNB-19 CNS 96.2% | U251 CNS 87.6% | PC-3 prostate 68.7% | UACC-62 melanoma 84.5% | LOX IMVI melanoma 94.3% | SK-MEL-28 melanoma 90.7% | SK-MEL-2 melanoma 98.6%

O=C(Nc1ccc(Br)cc1F)c1cc(F)ccc1O
inactive: HT29 colon 18% | SNB-19 CNS 19.3%
active: SNB-75 CNS -16.8% | U251 CNS 3.38% | PC-3 prostate 2.45% | UACC-62 melanoma -16.4% | LOX IMVI melanoma 9.8% | SK-MEL-28 melanoma 6.8% | SK-MEL-2 melanoma -29.2%

O=C(Nc1ccc(Br)cc1F)c1cc(Cl)ccc1O
inactive: HT29 colon 15.6% | SNB-19 CNS 14%
active: SNB-75 CNS -34.7% | U251 CNS -0.181% | PC-3 prostate -5.33% | UACC-62 melanoma -24.9% | LOX IMVI melanoma 1.68% | SK-MEL-28 melanoma -6.77% | SK-MEL-2 melanoma -25.8%
